This passage reports RAM network inhibition results from PubChem BioAssay.

The source made the active and inactive calls.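 The calls were made as follows: active = RAM network inhibition above 8.4% in each of two replicates, 3 SD over the compound average; inconclusive = above 8.4% inhibition in only one replicate; inactive = 8.4% inhibition or less in each replicate.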

A short description of this experiment: RAM signaling pathway blockade in yeast – S. cerevisiae, Pdr1DBD-CYC8 efflux-inhibited sensitized strain, primary screen (AID 1298).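 Also: 0% = DMSO untreated cells without growth and 100% = 10 µM 1-NA-PP1 full growth; higher means more yeast growth rescued from 5-FOA killing.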 The settings on record: S. cerevisiae cbk1-as DSE1-URA3 strain, 5-FOA growth OD615, 2 d; at 50 µM; active compounds read high.
Regarding `COc1cc(OC)c(NC2c3ccccc3C(=O)N2c2cc(C)ccn2)cc1Cl` (centres undefined), the RAM network inhibition is 6.68% (inactive).
To `CC(=O)Nc1ccc(NC(=O)CSc2nccn2Cc2ccccc2)cc1` belongs 0.96% (inactive).
To `CCn1c(C(=O)NC(C)c2ccc3c(c2)OCCO3)cc2sccc21` (centres undefined) belongs 3.22% (inactive); to `Cn1c(Cn2c(=O)sc3ccccc32)nnc1SCC(=O)N1CCCC1`, 6.71% (inactive).
With `CN1CCc2c(sc3c2C(=O)NC(c2ccc(-c4cccc(Cl)c4)o2)N3)C1` (centres undefined) the figure was 2.2% (inactive); with `NC(=O)C1CCN(CCCNC2CC(=O)N(Cc3ccc(N4CCCC4=O)cc3)C2=O)CC1` (centres undefined), 5.68% (inactive); with `O=C(NCCN1CCOCC1)c1ccc2c(c1)N(Cc1ccccc1)CCS2`, 6.44% (inactive).
`COc1ccc(C2C(C(=O)N3CCN(c4ccccc4)CC3)c3ccccc3C(=O)N2C)cc1OC` (centres undefined): the RAM network inhibition was 0.53% (inactive).
For `CC(=O)Nc1ccc(S(=O)(=O)N2CCN(c3cc(C)ccc3C)CC2)cc1`, the RAM network inhibition was 0.1% (inactive).
To `COc1ccccc1NC(=O)CSc1ncn[nH]1` belongs 2.9% (inactive); to `Cc1ccc(/C=N/n2c(C)nnc2C)cc1`, 0.41% (inactive).
With `C=CCSC1=C(C#N)C(c2ccc(C(C)C)cc2)CC(=O)N1` (centres undefined) the figure was 5.66% (inactive).
To `COc1ccccc1NC(=O)C1=C(C)Nc2nnnn2C1c1cccc(C)c1` (centres undefined) belongs 2.19% (inactive).
For the compound `CC(C)N1C(=O)CCC1C(=O)N1CCN(c2ccccn2)CC1` (centres undefined), the RAM network inhibition is 1.45% (inactive).
With `Cc1ccc(Cl)cc1N1CCN(C(=O)C2CCC(=O)N2C(C)C)CC1` (centres undefined) the figure was 5.7% (inactive).
To `COc1ccc(Cl)cc1S(=O)(=O)n1ccnc1C(C)C` belongs 2.15% (inactive); to `COc1ccc(N2C(=O)CC(c3ccc(OC(C)C)cc3)C2=O)cc1` (centres undefined), 3.45% (inactive); to `COC(=O)CN1C(=O)C(O)(CC(=O)c2cccc(Br)c2)c2ccccc21` (centres undefined), 2.42% (inactive).
Take `O=C1C(=O)N(CCCn2ccnc2)C(c2cccnc2)/C1=C(/O)c1ccc(Cl)cc1` (centres undefined): the RAM network inhibition was 1.1% (inactive).
With `CCc1ccccc1S(=O)(=O)Cc1ccc(C(=O)N2CCN(c3ccccn3)CC2)o1` the figure was 2.4% (inactive).
With `O=C(NC1CCCc2ccccc21)c1cccnc1` (centres undefined) the figure was 0.22% (inactive); with `Brc1ccc(-c2noc(CCc3ccccc3)n2)o1`, 0.73% (inactive).
With `COc1cc2c(cc1OC)CN(Cc1cccs1)CC2` the figure was 2.76% (inactive); with `Cc1ccc(C)c(NC(=O)CS(=O)(=O)c2cn(C)c3ccccc23)c1`, 1.3% (inactive).
In the case of `CCOc1ccc(S(=O)(=O)Nc2ccccc2C(=O)NCC2CCCO2)cc1` (centres undefined), the RAM network inhibition was 5.77% (inactive).
For the compound `CN1CCN(CCCNC(=O)c2ccc(CS(=O)(=O)c3ccc(Br)cc3)o2)CC1`, the RAM network inhibition is -0.99% (inactive).
To `O=C(COC(=O)C1CC(=O)N(C2CCCCC2)C1)c1ccc(F)cc1` (centres undefined) belongs 2.97% (inactive); to `C=CCN1C(=O)c2oc3ccccc3c(=O)c2C1c1ccc(O)c(OC)c1` (centres undefined), 5.67% (inactive).
To `Cc1ccc(Oc2ccccc2)c(NC=O)c1` belongs 1.17% (inactive).
To `Cc1c(C)n(C(=O)CSc2nncn2C)c2ccccc12` belongs 3% (inactive); to `Cc1ccc(C)c(Cn2c(CN(C)Cc3ccccc3)nc3c2c(=O)n(C)c(=O)n3C)c1`, 2.51% (inactive); to `Cc1noc(NS(=O)(=O)c2ccc(NC(=O)CSc3ncccn3)cc2)c1C`, 1.94% (inactive).
With `C=CCOC(=O)C1=C(C)N(C)C(=O)NC1c1cc2c(cc1Br)OCO2` (centres undefined), the RAM network inhibition was 5.32% (inactive).
With `CCOc1ccccc1Oc1c(C)oc2cc(OC(=O)N3CCOCC3)ccc2c1=O` the figure was 4.64% (inactive).
As for `COC(=O)CSc1nc(C)cc(Oc2ccccc2)n1`, the RAM network inhibition was 4.9% (inactive).
With `Cc1noc(C)c1S(=O)(=O)N(CC(=O)N1CCc2ccccc21)c1ccc(C(C)C)cc1` the figure was 5.36% (inactive).
For `CSc1ccc(Cl)c(C(=O)NCc2ccco2)c1`, the RAM network inhibition was 5.31% (inactive).
To `CSc1nnc(Cn2c(=O)sc3ccccc32)n1-c1ccccc1C` belongs 2.76% (inactive).
To `CCCC(=O)C1=C(O)C(C(=O)OC)C(C)(C)CC1=Nc1ccccc1` (centres undefined) belongs 2.75% (inactive).
